# Laboratory results as given in publication PMC7826789 (International Journal of Molecular Sciences, 2021).
# Tested on: BRSK2
# Settings: Compound Concentration (nM):1000
# 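Also: KINOMEscan scanMAX binding as percent activity remaining versus control; lower means stronger binding.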
row,SMILES,Percent Control
1,COc1cc2ncnc(Nc3ccc4c(cnn4Cc4ccccc4)c3)c2cc1OC.Cl [GW282449A],100%
2,COC(=O)Nc1nc2ccc(Oc3ccc(NC(=O)Nc4cc(C(F)(F)F)ccc4F)cc3)cc2s1.Cl [GW693917A],93%
3,NS(=O)(=O)c1ccc(N/N=C2\C(=O)Nc3ccc(C(=O)NCc4ccncc4)cc32)cc1 [GW300657X],94%
4,Cl.O=C(Nc1ccc(Oc2ccc3[nH]c(NC(=O)c4ccco4)nc3c2)cc1)Nc1cc(C(F)(F)F)ccc1F [GW683134A],98%
5,COc1ccccc1-c1cc(/C=C2\C(=O)Nc3ncc(Br)cc32)cc(Br)c1O [GW442130X],100%
6,CN1CCN(C(=O)c2ccc(NC(=O)Nc3ccc(N(C)c4ccnc(Nc5ccc(CS(C)(=O)=O)cc5)n4)cc3)cc2)CC1.Cl [GW830263A],100%
7,Cc1cc(O)cc(C)c1/C=C/c1cncc(C(N)=O)c1 [GW435821X],50%

# Tested on: BTK
# Settings: Compound Concentration (nM):1000
row,SMILES,Percent Control
1,O=C(Nc1n[nH]c2nc(-c3ccc(O)cc3)c(Br)cc12)C1CC1 [SB-725317],97%
2,COc1cccc(-c2c[nH]c3c(N/N=C/c4ccncc4)ncnc23)c1 [GW814408X],77%
3,Cl.O=C(O[C@H]1CN[C@H](C#Cc2cc3ncnc(Nc4ccc5c(cnn5Cc5ccccc5)c4)c3s2)C1)N1CCOCC1 [GSK200398A],77%
4,CCS(=O)(=O)c1ccc(OC)c(Nc2ncc(-c3cccc(OC)c3)o2)c1 [GW580509X],99%
5,COc1ccc2cc(-c3c(-c4ccncc4)nc(-c4ccc(S(C)(=O)=O)cc4C)n3C)ccc2c1 [SB-633825],45%
6,COc1ccc(COc2ccc(Cc3cnc(N)nc3N)cc2OC)cc1 [GW632580X],96%
7,C[C@@H](Oc1cc(-n2cnc3ccc(OC4CCN(C)CC4)cc32)sc1C(N)=O)c1ccccc1Cl [GSK579289A],92%
8,CCS(=O)(=O)c1ccc(OC)c(Nc2ncc(-c3cccc(F)c3)o2)c1 [GW621970X],71%
9,COc1cc(N2CCN(C(C)C)CC2)ccc1Nc1nc(Nc2ccc(F)cc2C(=O)NC[C@@H](O)CO)c2cc[nH]c2n1 [GSK1392956A],100%
10,COc1cc2ncn(-c3cc(O[C@H](C)c4ccccc4Cl)c(C(N)=O)s3)c2cc1OC [GSK237701A],53%
11,Cl.O=C(Nc1ccc(Oc2ccc3[nH]c(NC(=O)c4ccccc4)nc3c2)cc1)Nc1cc(C(F)(F)F)ccc1F [GW709042A],93%
12,COc1cc(C)c(N(C)C(=O)CN(C)C)cc1Nc1nc(Nc2cccc(F)c2C(N)=O)c2cc[nH]c2n1 [GSK2219385],100%
13,CCc1ccc(Oc2nccc(-c3c(-c4ccc(F)cc4)ncn3C3CCNCC3)n2)cc1 [SB-242719],100%
14,CC1=C(C(=O)Nc2ccc3[nH]ncc3c2)C(c2ccc3ccccc3c2)CC(=O)N1 (centres unmarked) [GSK270822A],13%
15,Nc1ncnc2occ(-c3ccc(NC(=O)Nc4cc(C(F)(F)F)ccc4F)cc3)c12 [GW770249X],87%
16,O=C1Nc2ccc(C(=O)c3ccco3)cc2C1=Cc1cc(Cl)c(O)c(Cl)c1 [GW406108X],87%
17,COc1ccc2[nH]c3c4[nH]c5ccc(OC)cc5c4c4c(c3c2c1)C(=O)NC4=O [GW296115X],74%
18,CN(C)CCNC(=O)Nc1ccc(N(C)c2ccnc(Nc3ccc(CS(C)(=O)=O)cc3)n2)cc1.Cl [GW830900A],74%
19,Cl.c1ccc(Cc2nc3ccc(Nc4ncnc5ccccc45)cc3[nH]2)cc1 [GR269666A],100%
20,COc1ccc2c(-c3ccnc(Nc4cccc(OC(F)(F)F)c4)n3)cnn2n1 [GW810372X],84%

row,SMILES,Percent Control
1,COc1cccc(-n2ncc3c(N/N=C/c4ccncc4)ncnc32)c1 [GW784752X],100%
2,COc1cc(/C=N/Nc2ncnc3[nH]ncc23)ccc1O [GW578748X],44%
3,NS(=O)(=O)c1ccc(N/N=C2\C(=O)Nc3ccc(C(=O)NCCc4c[nH]cn4)cc32)cc1 [GW300660X],100%
4,NS(=O)(=O)c1ccc(N/N=C2\C(=O)Nc3ccc(-c4cnco4)cc32)cc1 [GW276655],50%
5,NS(=O)(=O)c1ccc(Nc2ncc(-c3ccccc3)o2)cc1 [GW572399X],96%
6,C/C(Nc1ccc(S(N)(=O)=O)cc1)=C1/C(=O)Nc2ccccc21 [GW335962X],83%
7,Cl.O=S1CCN(Cc2ccc(-c3ccc4ncnc(Nc5ccc(OCc6ccccc6)c(F)c5)c4c3)o2)CC1 [GW576924A],100%
8,CN(C)c1cc2c(Nc3ccc4c(cnn4Cc4ccccc4)c3)ncnc2cn1 [GW282974X],64%
9,CCn1c(-c2nonc2N)nc2c(C#CC(C)(C)O)nc(OCCNC)cc21.Cl [GSK949675],100%
10,CC(C)COC(=O)c1ccc2c(c1)/C(=C/Nc1ccc(S(N)(=O)=O)cc1)C(=O)N2 [GW416981X],100%
11,CC1=C(C(=O)Nc2ccc3[nH]ncc3c2)C(c2ccc(Cl)c(Cl)c2)CC(=O)N1 (centres unmarked) [GSK299115A],26%
12,NS(=O)(=O)c1ccc(N/N=C2\C(=O)Nc3ccc(Cl)cc32)cc1 [GW280670X],100%
13,COc1cc(C=NNc2ncnc3c2cnn3-c2ccccc2)ccc1O [GW513184X],100%
14,COc1cc2ncnc(Nc3ccc4c(cnn4Cc4ccccc4)c3)c2cc1OC.Cl [GW282449A],40%
15,COC(=O)Nc1nc2ccc(Oc3ccc(NC(=O)Nc4cc(C(F)(F)F)ccc4F)cc3)cc2s1.Cl [GW693917A],72%
16,NS(=O)(=O)c1ccc(N/N=C2\C(=O)Nc3ccc(C(=O)NCc4ccncc4)cc32)cc1 [GW300657X],89%
17,Cl.O=C(Nc1ccc(Oc2ccc3[nH]c(NC(=O)c4ccco4)nc3c2)cc1)Nc1cc(C(F)(F)F)ccc1F [GW683134A],95%
18,COc1ccccc1-c1cc(/C=C2\C(=O)Nc3ncc(Br)cc32)cc(Br)c1O [GW442130X],99%
19,CN1CCN(C(=O)c2ccc(NC(=O)Nc3ccc(N(C)c4ccnc(Nc5ccc(CS(C)(=O)=O)cc5)n4)cc3)cc2)CC1.Cl [GW830263A],50%
20,Cc1cc(O)cc(C)c1/C=C/c1cncc(C(N)=O)c1 [GW435821X],100%
